Whole data set: some 110,000 compounds, median “z-score” near -0.1, cut for the highest 2% near 2. The sample as a whole holds a higher share of the highest values than the screen did. Calls of active or inactive are those of the source.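 Rule for the calls: active = z-score in the third read window above 3 or below -3; inactive = the rest.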

Metabotropic glutamate receptor 8 (Rattus norvegicus), sequence (P70579 whole entry, looked up): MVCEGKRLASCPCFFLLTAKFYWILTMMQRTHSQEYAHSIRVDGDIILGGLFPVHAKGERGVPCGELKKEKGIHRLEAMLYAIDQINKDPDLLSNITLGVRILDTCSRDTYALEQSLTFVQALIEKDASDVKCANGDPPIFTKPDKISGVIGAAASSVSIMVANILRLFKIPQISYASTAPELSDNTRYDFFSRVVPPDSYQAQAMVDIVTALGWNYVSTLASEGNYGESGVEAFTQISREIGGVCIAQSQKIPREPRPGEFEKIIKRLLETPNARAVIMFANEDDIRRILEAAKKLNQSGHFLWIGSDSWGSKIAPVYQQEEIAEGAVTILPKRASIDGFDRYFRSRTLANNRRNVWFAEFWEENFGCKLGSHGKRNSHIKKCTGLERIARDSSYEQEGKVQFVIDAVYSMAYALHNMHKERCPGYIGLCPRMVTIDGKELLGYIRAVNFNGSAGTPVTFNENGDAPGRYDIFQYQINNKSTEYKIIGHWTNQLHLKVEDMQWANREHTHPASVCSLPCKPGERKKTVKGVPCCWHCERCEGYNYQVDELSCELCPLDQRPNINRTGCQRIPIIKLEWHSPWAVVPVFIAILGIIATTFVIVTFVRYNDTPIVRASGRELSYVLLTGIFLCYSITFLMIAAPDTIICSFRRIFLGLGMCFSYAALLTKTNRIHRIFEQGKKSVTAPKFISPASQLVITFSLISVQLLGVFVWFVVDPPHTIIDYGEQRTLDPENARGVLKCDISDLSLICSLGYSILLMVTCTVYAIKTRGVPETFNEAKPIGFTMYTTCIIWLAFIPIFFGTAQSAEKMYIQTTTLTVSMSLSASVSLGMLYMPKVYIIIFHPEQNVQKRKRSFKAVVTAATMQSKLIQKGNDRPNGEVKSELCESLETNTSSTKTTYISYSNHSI

This assay has as its target Metabotropic glutamate receptor 8 (Rattus norvegicus) (UniProt P70579). Kind of assay: rat mGluR8 modulators via GIRK flux, primary screen, cell-based, thallium flux, HTS (AID 488969). The conditions noted are these: HEK293 rat mGluR8, GIRK (G protein-gated inwardly rectifying potassium channel) thallium flux, FluoZin2; at 10 µM; stronger effect = higher value; submaximal glutamate (EC20) added with thallium.
Take `COCCN(C(=O)Cc1cccs1)C(C(=O)NCc1ccc(OC)cc1)c1ccc(OC)cc1` (configuration not stated): the z-score is -0.202.
On to `CN(CCc1ccccn1)S(=O)(=O)c1ccccc1F`, for which the z-score is 0.185.
Then `Cn1c(=O)c2c(O)cc(=O)[nH]c2n(-c2ccccc2)c1=O`, with -0.00781; and `CS(=O)(=O)c1ccc(Sc2nc3ccccc3[nH]2)c([N+](=O)[O-])c1`, with -0.102; and `CN(C(=S)Nc1ccc(SC(F)F)cc1)c1ccc(O)cc1`, with 0.142.
To `c1ccc2c(c1)CC1(CCCC1)n1nnnc1-2` belongs -0.648; to `Nc1cc(=O)[nH]c(=O)n1Cc1ccco1`, 0.299.
To `COc1cccc(-n2c(SCC(=O)N3CCCC3)nc3c([nH]c4ccccc43)c2=O)c1` belongs -0.189.
The molecule `COc1ccc(CN2C(=O)c3ccccc3C(/C=N/OCc3ccc(Cl)cc3)C2=O)cc1` (configuration not stated) showed a z-score of 0.378.
Then `COc1cccc(CNC(=O)C2CCN(Cc3cnn(-c4ccccc4)c3-n3cccc3)CC2)c1`, with 2.66; and `O=C(CCCc1c[nH]c2ccccc12)N1CCN(c2ccc(N3CCOCC3)nn2)CC1`, with -0.501; and `Cc1ccc(C)c2[nH]c(=O)c(C(c3nnnn3Cc3ccccc3)N3CCc4ccccc4C3)cc12` (configuration not stated), with -0.148.
To `CCCS(=O)(=O)N1CCC(C(=O)NCc2ccco2)CC1` belongs 0.18; to `COc1ccc(OC)c(NC(=S)N2CCN(C/C=C/c3ccccc3)CC2)c1`, -0.183; to `O=[N+]([O-])c1ccc(/C=N/NC(=S)Nc2ccccc2)o1`, 2.92.
Then `O=C(NC(=S)Nc1ccc2[nH]ncc2c1)c1ccccc1`, with -0.139; and `C#CC1(O)CC(C)N(C)C(C)C1` (configuration not stated), with -0.0403.
Regarding `O=C(NCCCn1ccnc1)Nc1ccc(Cl)cc1Cl`, the z-score came out at -0.326.
On to `CCCN1C(=O)/C(=C/c2ccc(N3CCCC3)c(C)c2)NC1=S`, for which the z-score was 11 (active).
To `Oc1ccc(Cl)cc1CNc1ccc(Br)cn1` belongs 0.33; to `CCOC(=O)N1CCN(C(=O)c2ccc(CNS(=O)(=O)c3ccc(C)cc3)cc2)CC1`, -0.952; to `O=C(CN1CCOCC1)Nc1ccc(Oc2ccccc2)cc1`, 1.91.
Then `COc1cc(/C=N\NC(=O)c2ccc(=O)[nH]n2)cc(OC)c1OC`, with 0.00269; and `Cc1cc(C)c2cccc(NC(=S)NC(=O)c3ccccc3)c2n1`, with 0.2; and `CC(C)C(NC(=O)c1ccccc1NC(=O)c1ccco1)C(=O)O` (configuration not stated), with -0.744.
Then `CCOc1ccc(OCCSc2nc3ccccc3[nH]2)cc1`, with 3.67 (active); and `O=C(NCC1COc2ccccc2O1)c1ccccc1` (configuration not stated), with 0.298.
Turning to `Cc1cccc(-n2c(C)cc(/C=N/O)c2C)c1`, the z-score was -0.205.
`N#Cc1c(N)c(C(=O)c2ccccc2)n2c1CCCC2` showed a z-score of -0.142.
To `CNC(=O)c1[nH]cnc1C(=O)Nc1ccccc1C` belongs 0.825; to `O=C(CN1C(=O)NC2(CCCC2)C1=O)Nc1ccc(F)cc1`, 0.19; to `COc1ccc(-c2noc(-c3ccc(Cl)cc3[N+](=O)[O-])n2)cc1OC`, -0.0457.
Then `Cc1cc(C(=O)N2CCN(c3ccccc3)CC2)no1`, with 0.106; and `CC1(C)COC(c2cc([N+](=O)[O-])ccc2Cl)=N1`, with -0.41; and `O=C(NNC(=S)Nc1cccc2ccccc12)c1cccc(Br)c1`, with 13.9 (active).
The molecule `COc1ccc2c(C)cc(=O)[nH]c2c1` registered a z-score of -0.159.
To `O=C(CSc1nnc2scc(-c3ccccc3)n12)Nc1nsc(-c2ccccc2)n1` belongs -0.713; to `Cc1ccc(C2c3c(oc4ccccc4c3=O)C(=O)N2CCCN2CCOCC2)o1` (configuration not stated), 0.634; to `O=C(NCC1CCCO1)c1cccc(F)c1` (configuration not stated), 0.371.
To `Cc1ccccc1NC(=O)COC(=O)/C=C/c1cn(-c2ccccc2)nc1-c1cccnc1` belongs -0.0968.
The molecule `O=C(Nc1nnc(-c2ccc(Cl)cc2)o1)NC1CCCCC1` displayed a z-score of -0.0226.
To `Fc1ccccc1CSc1nc2ncc(Br)cc2[nH]1` belongs 1.26.
To `Cc1cccc(-c2n[nH]c(=S)n2/N=C/c2ccc(C)s2)c1` belongs 0.7; to `CCNc1nnc(-c2ccncc2)s1`, -0.233; to `Cc1cc(C)n(-c2nncn2NC(=O)c2ccc(Cl)cc2O)n1`, 2.24.
In turn, `COc1ccc(/C=N/n2c(-c3cccs3)n[nH]c2=S)cc1` gave a z-score of 2.46.
For `O=[N+]([O-])c1cccc(-c2nnc(-c3ccc4c(c3)OCO4)o2)c1`, the z-score was -0.286.
To `O=c1c2c(nc3c(-c4ccccc4)c[nH]n13)CCC2` belongs -0.819.
On to `Cc1[nH]n(-c2ccc([N+](=O)[O-])cc2)c(=O)c1N=Nc1nc2ccccc2s1`, for which the z-score came to 2.47.
As to `N#CCCn1c(SCC(=O)Nc2ccc(N3CCOCC3)cc2)nc2ccccc21`, the z-score worked out at 2.51.
Turning to `CNC(=O)N1CCN(C(=O)NC)CC1`, the z-score was -0.168.
As to `NS(=O)(=O)c1ccc(CCNC(=S)Nc2ccccc2)cc1`, the z-score is -0.217.
Molecule `CCN(CC(O)COc1ccc(OCC(O)CN(CC)C2CCCCC2)cc1)C1CCCCC1` (configuration not stated) gave a z-score of 2.32.
To `CCn1c(SCc2nc3sc(C(=O)O)c(C)c3c(=O)[nH]2)nc2ccccc21` belongs -0.449; to `COc1cc(/C=N/NC(=O)c2sc(N)c(C#N)c2C)cc(Br)c1O`, -0.544.
To `CCN(c1ccccc1)S(=O)(=O)c1ccc(NC(=S)NC(=O)c2ccc(Br)o2)cc1` belongs 5.31 (active); to `CCC(CC)C1C(C#N)=C(N)Oc2n[nH]c(-c3ccccc3)c21` (configuration not stated), -0.557.

The record behind these values is PubChem BioAssay AID488969 (Vanderbilt High Throughput Screening Facility, 2010).
